Laboratory results from PubChem BioAssay (NCI).
Compounds without any hit were thinned out: in the full panel of roughly 79,000, 15% have a hit. Activity calls are given as the source filed them. Cut-off read from the data, not from the text of the source: active = growth inhibition above about 70%; inactive = the rest.

Columns and labels:
[1] = NCI Yeast Anticancer Drug Screen. Data for the rad52 strain (AID 147);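 note: 0% = growth of vehicle-treated control cultures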; details: S. cerevisiae rad52 mutant growth inhibition, hits give high values
In short: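 Compounds are applied to a genetically defined yeast strain lacking normal DNA damage repair, and inhibition of growth is expressed relative to cultures given vehicle only.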

[2] = NCI Yeast Anticancer Drug Screen. Data for the rad50EPP+ strain (AID 151);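 note: 0% = growth of vehicle-treated control cultures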; details: S. cerevisiae rad50 mutant strain, hits give high values
In short: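 Compounds were applied to the rad50EPP+ yeast strain, which bears a defined DNA repair alteration, and growth inhibition was determined relative to vehicle-treated cultures.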

[3] = NCI Yeast Anticancer Drug Screen. Data for the mgt1 strain (AID 153); details: S. cerevisiae mgt1 mutant growth inhibition, hits give high values
In short: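 Strain: mgt1 yeast, one of a set carrying defined DNA damage repair or cell cycle control alterations. Compound-treated growth compared with vehicle.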

[4] = NCI Yeast Anticancer Drug Screen. Data for the rad50 strain (AID 155);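 note: 0% = growth of vehicle-only cultures of the same strain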; details: S. cerevisiae rad50 strain growth inhibition, hits give high values
In short: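 Compounds were tested on a yeast strain with an engineered DNA damage repair alteration; the reported value is growth inhibition normalised to vehicle treatment.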

[5] = NCI Yeast Anticancer Drug Screen. Data for the mec2-1 strain (AID 157); details: S. cerevisiae mec2-1 strain, hits give high values
In short: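 Strain: mec2-1 (DNA repair/cell cycle alteration). Compound exposure, then growth measured; inhibition expressed relative to vehicle.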

[6] = NCI Yeast Anticancer Drug Screen. Data for the rad14 strain (AID 159);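 note: 0% = growth of vehicle-treated control cultures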; details: S. cerevisiae rad14 strain growth inhibition, hits give high values
In short: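 Compound-treated yeast with a defined DNA-repair lesion; growth inhibition normalised to vehicle-treated cultures.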

[7] = NCI Yeast Anticancer Drug Screen. Data for the sgs1 mgt1 strain (AID 161);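 note: 0% = growth of cultures given vehicle only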; details: S. cerevisiae sgs1 mgt1 strain, hits give high values
In short: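 Read-out: growth inhibition vs vehicle controls. Cells: mutant yeast strain deficient in DNA damage repair.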

[8] = NCI Yeast Anticancer Drug Screen. Data for the CLN2oe strain (AID 163);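 note: 0% = growth of vehicle-only control cultures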; details: S. cerevisiae CLN2oe strain, hits give high values
In short: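 Growth of a genetically modified yeast strain is measured after compound exposure and compared with cultures given vehicle alone.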

[9] = NCI Yeast Anticancer Drug Screen. Data for the wt2 strain (AID 169);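 note: 0% = growth of vehicle-treated yeast cultures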; details: S. cerevisiae wt2 strain growth inhibition, hits give high values
In short: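 This strain belongs to a panel of yeast strains with defined genetic alterations in DNA damage repair or cell cycle control. Compounds are applied, and growth inhibition is measured against vehicle-treated cultures.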

[10] = NCI Yeast Anticancer Drug Screen. Data for the mlh1 strain (AID 171);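 note: 0% = growth of vehicle-treated control cultures of the same strain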; details: S. cerevisiae mlh1 strain growth inhibition, hits give high values
In short: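 Growth of the mutant yeast strain after compound exposure, expressed as inhibition relative to vehicle-only controls.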

[11] = NCI Yeast Anticancer Drug Screen. Data for the sgs1 strain (AID 173);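 note: 0% = growth of vehicle-only control cultures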; details: S. cerevisiae sgs1 mutant, hits give high values
In short: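 Growth of a yeast strain bearing a defined genetic alteration is measured after compound treatment. Inhibition is expressed relative to vehicle-only controls.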

[12] = NCI Yeast Anticancer Drug Screen. Data for the mlh1 rad18 strain (AID 175); details: S. cerevisiae mlh1 rad18 strain growth inhibition, hits give high values
In short: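 Read-out is yeast growth inhibition, calculated against vehicle-only controls. The compound was applied to a strain engineered with DNA damage repair alterations.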

[13] = NCI Yeast Anticancer Drug Screen. Data for the rad18 strain (AID 177); details: S. cerevisiae rad18 mutant growth inhibition, hits give high values
In short: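 Growth of the mutant yeast strain after compound exposure, normalised to vehicle-only cultures.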

[14] = NCI Yeast Anticancer Drug Screen. Data for the cln2 rad14 strain (AID 165);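 note: 0% = growth equal to vehicle treated cultures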; details: S. cerevisiae cln2 rad14 strain, hits give high values
In short: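 Compounds are applied to the cln2 rad14 yeast strain, and growth is then compared with that of vehicle-treated cultures to give inhibition.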

[15] = NCI Yeast Anticancer Drug Screen. Data for the bub3 strain (AID 167); details: S. cerevisiae bub3 mutant strain, hits give high values
In short: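 Growth of a checkpoint-deficient yeast mutant is measured after compound exposure. Values represent inhibition relative to vehicle.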

[16] = at 5.0 µM (retest, dose inferred, filed as 0.5)
[17] = at 50.0 µM (retest, dose inferred, filed as 5.0)

Measured: growth inhibition

O=C(O)Cc1cc(F)ccc1C(=O)O
inactive: [1]; at 1.2 µM 3% | [1]; at 3.7 µM 4% | [1]; at 11.0 µM 7% | [1]; at 33.0 µM 12% | [1]; at 100.0 µM 28% | [2]; at 1.2 µM -2% | [2]; at 3.7 µM -6% | [2]; at 11.0 µM -13% | [2]; at 33.0 µM -26% | [2]; at 100.0 µM -15% | [3]; at 1.2 µM -1% | [3]; at 3.7 µM 3% | [3]; at 11.0 µM 9% | [3]; at 33.0 µM 28% | [3]; at 100.0 µM 48% | [4]; at 1.2 µM 3% | [4]; at 3.7 µM 3% | [4]; [16] -2% | [4]; at 11.0 µM 6% | [4]; at 33.0 µM 12% | [4]; [17] 45% | [4]; at 50.0 µM 5.3% | [4]; at 100.0 µM 29% | [5]; at 1.2 µM -1% | [5]; at 3.7 µM 0% | [5]; [16] 1% | [5]; at 11.0 µM 3% | [5]; at 33.0 µM 11% | [5]; [17] 2% | [5]; at 50.0 µM 29.9% | [5]; at 100.0 µM 30% | [6]; at 1.2 µM 0% | [6]; at 3.7 µM -2% | [6]; at 11.0 µM 4% | [6]; at 33.0 µM 14% | [6]; at 100.0 µM 51% | [7]; [16] -8% | [7]; [17] 65% | [7]; at 50.0 µM 21.2% | [8]; at 1.2 µM 1% | [8]; at 3.7 µM 4% | [8]; at 11.0 µM 12% | [8]; at 33.0 µM 7% | [8]; at 100.0 µM 12% | [9]; at 1.2 µM 2% | [9]; at 3.7 µM 6% | [9]; at 11.0 µM 13% | [9]; at 33.0 µM 18% | [9]; at 100.0 µM 42% | [10]; at 1.2 µM 5% | [10]; at 3.7 µM 2% | [10]; at 11.0 µM 7% | [10]; at 33.0 µM 15% | [11]; at 1.2 µM 2% | [11]; at 3.7 µM 7% | [11]; at 11.0 µM 9% | [11]; at 33.0 µM 21% | [11]; at 100.0 µM 65% | [12]; [16] -5% | [12]; at 50.0 µM 38.3% | [13]; at 1.2 µM 3% | [13]; at 3.7 µM 1% | [13]; at 11.0 µM 0% | [13]; at 33.0 µM 12% | [13]; at 100.0 µM 42%
active: [10]; at 100.0 µM 76% | [12]; [17] 75%

O=C(c1ccc([N+](=O)[O-])cc1)C1N=NCC1c1ccccc1 (stereo not given)
active: [15]; at 50.0 µM 71.8% | [15]; at 100.0 µM 75% | [11]; at 100.0 µM 78%
inactive: [1]; at 1.2 µM 2% | [1]; at 3.7 µM 5% | [1]; at 11.0 µM 6% | [1]; at 33.0 µM 7% | [1]; at 100.0 µM 45% | [2]; at 1.2 µM -2% | [2]; at 3.7 µM -3% | [2]; at 11.0 µM -2% | [2]; at 33.0 µM 9% | [2]; at 100.0 µM 37% | [3]; at 1.2 µM -4% | [3]; at 3.7 µM -2% | [3]; at 11.0 µM 0% | [3]; at 33.0 µM 19% | [3]; at 100.0 µM 62% | [4]; at 1.2 µM 4% | [4]; at 3.7 µM 4% | [4]; [16] 13% | [4]; at 11.0 µM 5% | [4]; at 33.0 µM 7% | [4]; [17] 11% | [4]; at 50.0 µM 31% | [4]; at 100.0 µM 34% | [5]; at 1.2 µM -2% | [5]; at 3.7 µM 1% | [5]; [16] 0% | [5]; at 11.0 µM 1% | [5]; at 33.0 µM 1% | [5]; [17] 22% | [5]; at 50.0 µM 20.8% | [5]; at 100.0 µM 45% | [7]; [16] 3% | [7]; [17] 27% | [7]; at 50.0 µM 59% | [8]; at 1.2 µM 0% | [8]; at 3.7 µM 2% | [8]; at 11.0 µM 4% | [8]; at 33.0 µM 9% | [8]; at 100.0 µM 54% | [14]; [16] 5% | [14]; [17] 27% | [14]; at 50.0 µM 55.6% | [15]; at 1.2 µM 0% | [15]; at 3.7 µM -3% | [15]; [16] -3% | [15]; at 11.0 µM 2% | [15]; at 33.0 µM 11% | [15]; [17] 30% | [9]; at 1.2 µM 0% | [9]; at 3.7 µM -1% | [9]; at 11.0 µM 1% | [9]; at 33.0 µM 4% | [9]; at 100.0 µM 64% | [11]; at 1.2 µM 0% | [11]; at 3.7 µM 1% | [11]; at 11.0 µM 3% | [11]; at 33.0 µM 13% | [12]; [16] -3% | [12]; [17] 35% | [12]; at 50.0 µM 42% | [13]; at 1.2 µM 2% | [13]; at 3.7 µM 0% | [13]; at 11.0 µM 7% | [13]; at 33.0 µM 1% | [13]; at 100.0 µM 40%

O=C(Nc1ccc(Cl)cc1)Nc1nnc2nc(C(C(=O)c3cccc([N+](=O)[O-])c3Cl)c3nc4nnc(NC(=O)Nc5ccc(Cl)cc5)n4[nH]c3=O)c(=O)[nH]n12
inactive: [1]; at 1.2 µM 2% | [1]; at 3.7 µM 2% | [1]; at 11.0 µM 2% | [1]; at 33.0 µM 4% | [1]; at 100.0 µM 52% | [2]; at 1.2 µM 4% | [2]; at 3.7 µM 5% | [2]; at 11.0 µM 8% | [2]; at 33.0 µM 23% | [2]; at 100.0 µM 29% | [3]; at 1.2 µM 0% | [3]; at 3.7 µM 1% | [3]; at 11.0 µM 0% | [3]; at 33.0 µM 15% | [3]; at 100.0 µM 47% | [4]; at 1.2 µM 1% | [4]; at 3.7 µM 0% | [4]; [16] -12% | [4]; at 11.0 µM 2% | [4]; at 33.0 µM 2% | [4]; [17] 10% | [4]; at 100.0 µM 31% | [5]; at 1.2 µM -4% | [5]; at 3.7 µM -2% | [5]; [16] -2% | [5]; at 11.0 µM -12% | [5]; at 33.0 µM 0% | [5]; [17] 10%
active: [4]; at 50.0 µM 99.5% | [5]; at 50.0 µM 99.5%
